# Laboratory results published in PubChem BioAssay (EPA / NIEHS).
# “And” between values parts separate entries of the source, which are not always exact repeats. Equal values may be shown once. Results filed as inconclusive are left out. A structure can be active in one record and inactive in another. The source made the active and inactive calls. Rule for the calls, unless noted: active = hit-call score of the fitted dose curve at least 0.9, where 1 is the maximum; inconclusive = response in the unintended direction; inactive = score below 0.9.
# What was measured:
# [1] = molecular target: Retinoic acid receptor alpha (Homo sapiens) (UniProt P10276); assay: ATG_DR5_RAR_CIS: Attagene CIS-FACTORIAL HepG2 Assay for human Retinoic Acid Receptor Alpha (RARE), DR5 submotif (AID 2282934; active = hit-call score of the fitted dose curve at least 0.9, where 1 is the maximum; inactive = score below 0.9); conditions: HepG2 Attagene cis-factorial RARE DR5 reporter, mRNA; actives raise or lower the signal
# Method in brief: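 HepG2 cells transiently transfected with multiplexed reporter units under cis (DR5 RARE) promoters, so endogenous transcription factor activity is measured. After 24 h compound exposure, reporter mRNA is quantified by RT-PCR with fluorescent labelling and capillary electrophoresis; bidirectional fitting versus DMSO.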
# [2] = ATG_ERE_CIS: Attagene CIS-FACTORIAL HepG2 Assay for Estrogen Response Element (ERE) (AID 2282940; active = hit-call score of the fitted dose curve at least 0.9, where 1 is the maximum; inactive = score below 0.9); conditions: HepG2 ERE cis-reporter, Attagene RNA transcript; actives raise or lower the signal
# Method in brief: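 After a 24 h chemical treatment, RNA from reporter-transfected HepG2 cells is reverse-transcribed, PCR-amplified and fluorescently labelled. Fragments separated by capillary electrophoresis give reporter signal; DMSO serves as negative control.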
# [3] = molecular target: Bile acid receptor (Homo sapiens) (UniProt Q96RI1); assay: ATG_IR1_CIS: Attagene CIS-FACTORIAL HepG2 Assay for human Nuclear Receptor Subfamily 1 Group H Member 4 (NR1H4), IR1 submotif (AID 2282946; active = hit-call score of the fitted dose curve at least 0.9, where 1 is the maximum; inactive = score below 0.9); conditions: IR1 reporter transcription, actives raise or lower the signal
# Method in brief: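 Readout: reporter transcript levels by RT-PCR with fluorescent capillary electrophoresis, from HepG2 cells transiently transfected with multiplexed cis-regulated reporters and dosed 24 h. Gain- or loss-of-signal fitted versus DMSO negative control.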
# [4] = ATG_PPRE_CIS: Attagene CIS-FACTORIAL HepG2 Assay for human Peroxisome Proliferator-activated Response Element (PPRE) (AID 2282958; active = hit-call score of the fitted dose curve at least 0.9, where 1 is the maximum; inactive = score below 0.9); conditions: HepG2 PPRE cis-element reporter, Attagene transcription factor profiling; actives raise or lower the signal
# Method in brief: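 DMSO served as negative control and baseline for bidirectional curve fitting. Signal came from PPRE-regulated reporter mRNA in HepG2 cells, measured 24 h post-dosing by RT-PCR, 6-FAM primer extension and capillary electrophoresis.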
# [5] = molecular target: Nuclear receptor subfamily 1 group I member 3 (Homo sapiens) (UniProt Q14994); assay: ATG_CAR_TRANS: Attagene TRANS-FACTORIAL HepG2 Assay for human Constitutive Androstane Receptor (CAR) (AID 2282969); conditions: HepG2 Attagene TRANS-FACTORIAL CAR reporter;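 note: activators raise reporter mRNA above DMSO so AC50 marks induction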
# Method in brief: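 Steps: transient transfection of HepG2 with multiple GAL4-UAS reporter units; 24 h compound incubation; RNA isolation, RT-PCR, 6-FAM primer extension, HpaI digest; capillary electrophoresis. Gain-of-signal relative to DMSO negative control.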
# [6] = ATG_M_19_TRANS: Attagene TRANS-FACTORIAL HepG2 Assay for M19 Transcription Factor (Internal Marker) (AID 2282974); conditions: HepG2 Attagene TRANS-FACTORIAL M19 internal marker reporter
# Method in brief: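 Multiplexed TRANS format: HepG2 liver cells bearing transient GAL4-UAS reporter units, chemical treatment 24 h, reporter transcripts quantified by RT-PCR plus capillary electrophoresis. DMSO defines baseline.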
# [7] = molecular target: Oxysterols receptor LXR-beta (Homo sapiens) (UniProt P55055); assay: ATG_LXRb_TRANS: Attagene TRANS-FACTORIAL HepG2 Assay for human Liver X Receptor beta (LXRb) (AID 2282981); conditions: HepG2 Attagene TRANS GAL4-LXRb reporter, mRNA
# Method in brief: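 Liver-derived HepG2 cells transfected with Gal4-responsive reporters were dosed for 24 h. Activation was scored as rise in reporter mRNA, by RT-PCR and capillary electrophoresis, above DMSO baseline.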
# [8] = molecular target: Nuclear receptor subfamily 4 group A member 2 (Homo sapiens) (UniProt P43354); assay: ATG_NURR1_TRANS: Attagene TRANS-FACTORIAL HepG2 Assay for human Nuclear Receptor Related Protein 1 (NURR1) (AID 2282985); conditions: HepG2 Attagene TRANS reporter, mRNA readout
# Method in brief: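 Chimeric NR-Gal4 proteins were expressed in human HepG2 cells bearing GAL4-UAS reporter units, and induced reporter mRNA was quantified 24 h post-dosing by RT-PCR and capillary electrophoresis.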
# [9] = molecular target: human Peroxisome Proliferator-activated Receptor alpha (PPARa), PPARA (gene 5465) (UniProt Q07869); assay: ATG_PPARa_TRANS: Attagene TRANS-FACTORIAL HepG2 Assay for human Peroxisome Proliferator-activated Receptor alpha (PPARa) (AID 2283001)
# Method in brief: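 Exposure: 24 h, transiently transfected HepG2 cells. Endpoint: GAL4-UAS reporter mRNA, RT-PCR with capillary electrophoresis fluorescence. Baseline: DMSO; increases fitted.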
# [10] = molecular target: human Peroxisome Proliferator-activated Receptor delta (PPARd), PPARD (gene 5467) (UniProt Q03181); assay: ATG_PPARd_TRANS: Attagene TRANS-FACTORIAL HepG2 Assay for human Peroxisome Proliferator-activated Receptor delta (PPARd) (AID 2283002)
# Method in brief: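 HepG2 cells transiently transfected with multiplexed GAL4-UAS reporter units and exogenous chimeric NR-Gal4 proteins; 24 h compound exposure. Reporter mRNA measured by RT-PCR, 6-FAM labelling, HpaI digestion and capillary electrophoresis; gain of signal versus DMSO.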
# [11] = TOX21_p53_BLA_p2_viability: Viability Assessment in the Tox21 HCT-116 p53 Agonism Beta-lactamase Assay, Phase 2 (AID 2283591);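 note: compound exposure lasted 16 h at 37 °C; actives lower the ATP signal meaning cytotoxicity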
# Method in brief: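 HCT-116 p53-bla cells (4000/well) rested 5 h at 37C, then received compounds in DMSO (217-fold dilution) for 16 h at 37C, 5% CO2. After the CCF4 read, CellTiter-Glo was added; ATP luminescence was read after 30 min at room temperature.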
# [12] = TOX21_p53_BLA_p3_viability: Viability Assessment in the Tox21 HCT-116 p53 Agonism Beta-lactamase Assay, Phase 3 (AID 2283593);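 note: cells exposed to compound for 16 h before reading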
# Method in brief: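 HCT-116 cells (4000/well) rested 5 h at 37C, then got DMSO compounds by pin tool (217-fold dilution) for 16 h at 37C, 5% CO2. After the bla read, CellTiter-Glo was added and luminescence read at 30 min, room temperature.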
# [13] = molecular target: Cellular tumor antigen p53 (Homo sapiens) (UniProt P04637); assay: TOX21_p53_BLA_p3_ratio: Tox21 HCT-116 p53 Agonism Beta-lactamase Assay, Ratio, Phase 3 (AID 2283596)
# Method in brief: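 Cells were seeded at 4000/well, rested 5 h at 37C, then dosed with DMSO compound solutions (217-fold dilution) for 16 h. CCF4-AM substrate was loaded for 2 h at room temperature, and the 460/530 nm emission ratio was fitted for gain of signal versus DMSO.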
# [14] = TOX21_p53_BLA_p4_viability: Viability Assessment in the Tox21 HCT-116 p53 Agonism Beta-lactamase Assay, Phase 4 (AID 2283597);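 note: hits lower the luminescence signal meaning cytotoxicity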
# Method in brief: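 Cytotoxicity as reduced cellular ATP (CellTiter-Glo luminescence, 30 min room temperature), measured in the same wells following the CCF4 FRET p53 reading. Human HCT-116 cells received compounds in DMSO (217-fold dilution) for 16 h.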
# [15] = TOX21_p53_BLA_p5_viability: Viability Assessment in the Tox21 HCT-116 p53 Agonism Beta-lactamase Assay, Phase 5 (AID 2283600)
# Method in brief: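 Viability came from CellTiter-Glo ATP luminescence, read after 30 min at room temperature. Before this, HCT-116 p53-bla cells (4000/well) had 16 hours of compound exposure at 37C, with DMSO stocks diluted 217-fold on transfer.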
# [16] = ATG_GAL4_TRANS: Attagene TRANS-FACTORIAL HepG2 Assay for GAL4 (Internal Marker) (AID 2282976); conditions: HepG2 Attagene TRANS GAL4 internal marker reporter
# Method in brief: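 In transfected human HepG2 liver cells dosed 24 h, GAL4 reporter mRNA serves as a baseline marker. Detection by RT-PCR with fluorescent capillary electrophoresis, activity fitted upward relative to DMSO.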
# [17] = molecular target: human RAR-related Orphan Receptor gamma (RORg), RORC (gene 6097) (UniProt P51449); assay: ATG_RORg_TRANS: Attagene TRANS-FACTORIAL HepG2 Assay for human RAR-related Orphan Receptor gamma (RORg) (AID 2283011)
# Method in brief: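 Reporter transcripts from a transfected RORg-GAL4 chimera in HepG2 cells were quantified 24 h after dosing by RT-PCR, 6-FAM labelling, HpaI digestion and capillary electrophoresis; increases over DMSO baseline were fitted.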
# [18] = molecular target: human Retinoid X Receptor beta (RXRb), RXRB (gene 6257) (UniProt P28702); assay: ATG_RXRb_TRANS: Attagene TRANS-FACTORIAL HepG2 Assay for human Retinoid X Receptor beta (RXRb) (AID 2283013)
# Method in brief: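 After a 24 h incubation with test chemical, transfected HepG2 cells carrying NR-Gal4 fusions and GAL4-UAS reporter transcription units yield RNA whose reporter cDNA is FAM-labelled, HpaI-cut and sized by capillary electrophoresis; increases over DMSO are scored.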
# [19] = molecular target: human Vitamin D Receptor (VDR), VDR (gene 7421) (UniProt P11473); assay: ATG_VDR_TRANS: Attagene TRANS-FACTORIAL HepG2 Assay for human Vitamin D Receptor (VDR) (AID 2283022)
# Method in brief: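 Transactivation by an exogenous VDR-Gal4 chimera in transiently transfected HepG2 cells was measured as reporter transcript level 24 hours after chemical treatment. RT-PCR products were analysed by capillary electrophoresis and fitted in the positive direction relative to DMSO.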
# [20] = molecular target: human RAR-related Orphan Receptor beta (RORb), RORB (gene 6096) (UniProt Q92753); assay: ATG_RORb_TRANS: Attagene TRANS-FACTORIAL HepG2 Assay for human RAR-related Orphan Receptor beta (RORb) (AID 2283010)
# Method in brief: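 Multiplexed transcription-factor reporter assay: HepG2 cells transiently carrying NR-Gal4/GAL4-UAS constructs, 24 h treatment, mRNA quantified by RT-PCR plus capillary electrophoresis fluorescence; activity scored as induction over DMSO.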
# Sequence of human Peroxisome Proliferator-activated Receptor alpha (PPARa), PPARA (gene 5465) (Q07869 whole entry, looked up, the tested form may be a part): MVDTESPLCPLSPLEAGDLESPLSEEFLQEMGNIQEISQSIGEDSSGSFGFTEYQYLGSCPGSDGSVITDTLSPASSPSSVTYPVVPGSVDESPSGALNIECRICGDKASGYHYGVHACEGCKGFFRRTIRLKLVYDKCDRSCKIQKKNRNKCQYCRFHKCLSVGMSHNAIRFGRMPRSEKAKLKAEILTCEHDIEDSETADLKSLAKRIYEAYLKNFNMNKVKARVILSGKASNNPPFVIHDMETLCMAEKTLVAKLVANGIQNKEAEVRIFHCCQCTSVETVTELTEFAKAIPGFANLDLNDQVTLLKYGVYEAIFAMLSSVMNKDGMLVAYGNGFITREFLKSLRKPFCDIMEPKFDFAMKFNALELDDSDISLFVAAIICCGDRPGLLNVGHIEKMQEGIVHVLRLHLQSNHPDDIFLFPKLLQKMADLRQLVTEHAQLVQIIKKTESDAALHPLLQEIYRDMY
# Sequence of Cellular tumor antigen p53 (Homo sapiens) (P04637 whole entry, looked up): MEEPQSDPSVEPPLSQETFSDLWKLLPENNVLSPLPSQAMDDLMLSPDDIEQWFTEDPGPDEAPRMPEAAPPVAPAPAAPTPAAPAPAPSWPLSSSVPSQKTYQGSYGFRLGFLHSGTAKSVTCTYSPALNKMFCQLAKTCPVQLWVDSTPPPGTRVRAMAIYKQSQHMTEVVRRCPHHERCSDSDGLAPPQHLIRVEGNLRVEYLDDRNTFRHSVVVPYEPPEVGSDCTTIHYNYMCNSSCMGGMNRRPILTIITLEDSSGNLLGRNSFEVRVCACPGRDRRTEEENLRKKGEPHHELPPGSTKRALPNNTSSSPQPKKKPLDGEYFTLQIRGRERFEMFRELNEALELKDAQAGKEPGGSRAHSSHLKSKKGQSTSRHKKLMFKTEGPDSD
# Sequence of Nuclear receptor subfamily 1 group I member 3 (Homo sapiens) (Q14994 whole entry, looked up, the tested form may be a part): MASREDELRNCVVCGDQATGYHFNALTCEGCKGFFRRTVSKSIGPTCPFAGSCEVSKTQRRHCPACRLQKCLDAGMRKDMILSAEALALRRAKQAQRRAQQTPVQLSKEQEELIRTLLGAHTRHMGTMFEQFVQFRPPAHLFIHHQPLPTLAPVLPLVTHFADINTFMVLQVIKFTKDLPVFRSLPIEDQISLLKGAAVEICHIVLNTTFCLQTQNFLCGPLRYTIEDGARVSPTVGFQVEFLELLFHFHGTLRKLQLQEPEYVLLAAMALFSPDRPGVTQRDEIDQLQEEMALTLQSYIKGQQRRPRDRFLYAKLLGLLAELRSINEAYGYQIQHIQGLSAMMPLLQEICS
# Sequence of Oxysterols receptor LXR-beta (Homo sapiens) (P55055 whole entry, looked up, the tested form may be a part): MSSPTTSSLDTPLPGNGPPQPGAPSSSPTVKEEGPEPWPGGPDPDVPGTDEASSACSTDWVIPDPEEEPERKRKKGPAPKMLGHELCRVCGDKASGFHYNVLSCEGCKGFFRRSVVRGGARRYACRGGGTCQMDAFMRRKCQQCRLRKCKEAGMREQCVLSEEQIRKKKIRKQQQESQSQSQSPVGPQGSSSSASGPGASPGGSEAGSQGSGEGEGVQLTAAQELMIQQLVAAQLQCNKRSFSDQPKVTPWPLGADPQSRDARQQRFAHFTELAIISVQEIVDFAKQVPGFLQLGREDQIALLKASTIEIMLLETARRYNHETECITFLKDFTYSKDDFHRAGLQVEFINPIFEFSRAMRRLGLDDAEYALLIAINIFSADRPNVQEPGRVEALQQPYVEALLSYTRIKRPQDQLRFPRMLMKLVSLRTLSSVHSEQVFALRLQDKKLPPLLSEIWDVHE
# Sequence of human Vitamin D Receptor (VDR), VDR (gene 7421) (P11473 whole entry, looked up, the tested form may be a part): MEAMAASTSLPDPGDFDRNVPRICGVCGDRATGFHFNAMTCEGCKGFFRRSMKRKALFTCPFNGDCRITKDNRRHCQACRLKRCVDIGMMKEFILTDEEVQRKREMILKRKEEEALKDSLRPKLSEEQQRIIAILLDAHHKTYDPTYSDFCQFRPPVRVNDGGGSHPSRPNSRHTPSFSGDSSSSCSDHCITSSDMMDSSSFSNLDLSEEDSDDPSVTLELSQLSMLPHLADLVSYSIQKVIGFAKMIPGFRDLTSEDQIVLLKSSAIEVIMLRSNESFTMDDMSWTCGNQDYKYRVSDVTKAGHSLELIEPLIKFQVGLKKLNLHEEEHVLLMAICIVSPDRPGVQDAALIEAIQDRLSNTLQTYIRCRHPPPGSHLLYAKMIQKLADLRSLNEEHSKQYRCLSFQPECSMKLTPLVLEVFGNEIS
# Sequence of Bile acid receptor (Homo sapiens) (Q96RI1 whole entry, looked up): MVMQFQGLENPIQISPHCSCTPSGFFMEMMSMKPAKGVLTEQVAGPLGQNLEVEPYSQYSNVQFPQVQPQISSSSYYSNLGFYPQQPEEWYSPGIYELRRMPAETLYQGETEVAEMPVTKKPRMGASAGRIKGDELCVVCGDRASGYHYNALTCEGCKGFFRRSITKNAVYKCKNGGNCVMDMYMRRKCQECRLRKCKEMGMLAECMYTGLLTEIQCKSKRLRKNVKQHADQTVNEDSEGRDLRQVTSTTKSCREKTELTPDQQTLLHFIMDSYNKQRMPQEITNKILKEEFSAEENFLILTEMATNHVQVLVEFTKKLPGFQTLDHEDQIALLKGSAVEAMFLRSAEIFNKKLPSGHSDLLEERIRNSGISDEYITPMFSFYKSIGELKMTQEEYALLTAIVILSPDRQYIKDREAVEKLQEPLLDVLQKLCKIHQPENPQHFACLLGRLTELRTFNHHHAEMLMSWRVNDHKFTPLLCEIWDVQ
# Sequence of human RAR-related Orphan Receptor beta (RORb), RORB (gene 6096) (Q92753 whole entry, looked up, the tested form may be a part): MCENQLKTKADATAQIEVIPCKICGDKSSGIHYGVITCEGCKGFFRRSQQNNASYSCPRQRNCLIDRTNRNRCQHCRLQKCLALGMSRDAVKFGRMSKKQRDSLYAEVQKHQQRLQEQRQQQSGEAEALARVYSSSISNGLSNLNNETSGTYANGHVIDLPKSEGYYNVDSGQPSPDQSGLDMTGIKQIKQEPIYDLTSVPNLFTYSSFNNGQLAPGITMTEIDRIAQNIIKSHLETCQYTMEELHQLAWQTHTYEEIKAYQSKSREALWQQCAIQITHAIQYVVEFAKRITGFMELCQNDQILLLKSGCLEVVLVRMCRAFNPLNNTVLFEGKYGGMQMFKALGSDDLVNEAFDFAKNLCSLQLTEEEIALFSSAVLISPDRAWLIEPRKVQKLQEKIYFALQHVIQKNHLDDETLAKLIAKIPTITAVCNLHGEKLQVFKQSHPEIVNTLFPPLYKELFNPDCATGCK
# Sequence of Retinoic acid receptor alpha (Homo sapiens) (P10276 whole entry, looked up): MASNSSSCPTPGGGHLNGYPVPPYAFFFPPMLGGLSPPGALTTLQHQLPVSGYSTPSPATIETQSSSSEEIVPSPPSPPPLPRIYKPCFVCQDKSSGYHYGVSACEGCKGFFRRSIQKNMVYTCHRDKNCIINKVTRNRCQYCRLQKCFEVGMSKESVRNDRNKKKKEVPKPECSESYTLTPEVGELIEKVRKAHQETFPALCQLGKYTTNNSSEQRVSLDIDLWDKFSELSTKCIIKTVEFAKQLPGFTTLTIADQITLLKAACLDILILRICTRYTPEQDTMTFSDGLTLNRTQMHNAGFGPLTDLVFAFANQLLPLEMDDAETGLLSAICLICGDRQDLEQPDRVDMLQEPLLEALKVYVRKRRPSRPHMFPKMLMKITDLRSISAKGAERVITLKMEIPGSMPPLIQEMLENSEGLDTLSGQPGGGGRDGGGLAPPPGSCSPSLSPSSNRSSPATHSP
# Sequence of human Peroxisome Proliferator-activated Receptor delta (PPARd), PPARD (gene 5467) (Q03181 whole entry, looked up, the tested form may be a part): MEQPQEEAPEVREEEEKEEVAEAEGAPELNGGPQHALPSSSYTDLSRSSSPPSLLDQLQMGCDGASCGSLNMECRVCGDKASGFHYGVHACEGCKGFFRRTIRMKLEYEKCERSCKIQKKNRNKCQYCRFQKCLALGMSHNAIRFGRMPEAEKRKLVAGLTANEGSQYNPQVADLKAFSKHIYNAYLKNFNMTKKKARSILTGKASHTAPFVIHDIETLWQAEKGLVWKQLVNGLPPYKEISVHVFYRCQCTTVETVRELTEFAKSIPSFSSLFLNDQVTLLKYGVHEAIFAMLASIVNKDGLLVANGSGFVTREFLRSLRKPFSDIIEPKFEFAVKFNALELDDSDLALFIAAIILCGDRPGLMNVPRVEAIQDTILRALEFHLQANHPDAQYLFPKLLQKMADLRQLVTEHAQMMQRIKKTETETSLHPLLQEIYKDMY
# Sequence of human RAR-related Orphan Receptor gamma (RORg), RORC (gene 6097) (P51449 whole entry, looked up, the tested form may be a part): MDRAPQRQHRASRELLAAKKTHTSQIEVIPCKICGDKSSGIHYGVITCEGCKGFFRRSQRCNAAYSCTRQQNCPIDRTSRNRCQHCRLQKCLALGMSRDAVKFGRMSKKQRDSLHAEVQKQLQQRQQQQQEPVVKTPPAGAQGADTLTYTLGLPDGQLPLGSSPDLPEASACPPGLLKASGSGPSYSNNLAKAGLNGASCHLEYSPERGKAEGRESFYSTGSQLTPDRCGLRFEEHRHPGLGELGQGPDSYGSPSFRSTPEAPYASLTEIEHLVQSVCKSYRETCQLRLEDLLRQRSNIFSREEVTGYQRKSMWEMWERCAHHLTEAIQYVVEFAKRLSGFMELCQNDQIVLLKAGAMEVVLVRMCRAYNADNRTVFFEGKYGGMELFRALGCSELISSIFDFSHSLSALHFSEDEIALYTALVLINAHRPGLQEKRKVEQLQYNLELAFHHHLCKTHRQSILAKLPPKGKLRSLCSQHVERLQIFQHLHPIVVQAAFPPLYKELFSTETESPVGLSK
smiles,measurement,setting,value
c1ccc(Nc2ccc3ccccc3c2)cc1,outcome,[1],inactive
same,AC50,[2],8.6 µM (active)
same,outcome,[3],inactive
same,AC50,[4],39.8 µM (active)
same,outcome,[5],inactive
same,outcome,[6],inactive
same,outcome,[7],inactive
same,outcome,[8],inactive
same,outcome,[9],inactive
same,outcome,[10],inactive
same,AC50,[11],63.2 µM (active)
same,outcome,[11],inactive
same,outcome,[12],inactive
same,outcome,[13],inactive
same,AC50,[14],73.9 µM (active) and 83 µM (active)
same,outcome,[15],inactive
N#CCCCl,outcome,[1],inactive
same,outcome,[5],inactive
same,outcome,[16],inactive
same,outcome,[9],inactive
same,outcome,[17],inactive
same,outcome,[18],inactive
same,outcome,[19],inactive
same,outcome,[11],inactive
same,outcome,[12],inactive
same,outcome,[13],inactive
same,outcome,[14],inactive
same,outcome,[15],inactive
O=[N+]([O-])C=Cc1ccccc1,AC50,[3],46.8 µM (active)
same,AC50,[4],61.5 µM (active)
same,outcome,[5],inactive
same,outcome,[7],inactive
same,outcome,[9],inactive
same,outcome,[20],inactive
same,outcome,[17],inactive
same,outcome,[18],inactive
same,outcome,[19],inactive
same,AC50,[11],27.2 µM (active)
same,outcome,[12],inactive
same,outcome,[15],inactive
O=C(O)c1cc[c]([Hg][Cl])cc1,outcome,[2],inactive
same,outcome,[3],inactive
same,outcome,[4],inactive
same,outcome,[16],inactive
same,outcome,[7],inactive
same,outcome,[8],inactive
same,AC50,[10],49.3 µM (active)
same,outcome,[20],inactive
same,AC50,[18],53.8 µM (active)
same,outcome,[13],inactive
same,outcome,[14],inactive
C[N+](C)(C)CC(=O)O,outcome,[2],inactive
same,outcome,[4],inactive
same,outcome,[6],inactive
same,outcome,[16],inactive
same,outcome,[10],inactive
same,outcome,[20],inactive
same,outcome,[17],inactive
C[N+](C)=CCl,outcome,[1],inactive
same,outcome,[2],inactive
same,outcome,[16],inactive
same,outcome,[20],inactive
CCOC(=O)COc1ccc(Cl)cc1Cl,outcome,[1],inactive
same,outcome,[5],inactive
same,outcome,[16],inactive
same,outcome,[10],inactive
same,outcome,[11],inactive
same,outcome,[12],inactive
same,outcome,[13],inactive
same,outcome,[15],inactive
CC(C)c1ccc(O)cc1,outcome,[1],inactive
same,outcome,[4],inactive
same,outcome,[5],inactive
same,outcome,[7],inactive
same,outcome,[9],inactive
same,outcome,[10],inactive
same,outcome,[20],inactive
same,AC50,[18],74.9 µM (active)
same,outcome,[19],inactive
same,outcome,[13],inactive
same,outcome,[15],inactive
COC(=O)COc1ccc(Cl)cc1Cl,outcome,[1],inactive
same,outcome,[6],inactive
same,outcome,[16],inactive
same,outcome,[20],inactive
same,outcome,[17],inactive
same,outcome,[12],inactive
same,outcome,[13],inactive
same,outcome,[14],inactive
same,outcome,[15],inactive
